Screening data deposited in PubChem by National Center for Advancing Translational Sciences (NCATS).
Compounds with a hit are over-represented: about 3.3% of the library has one in this group of screens.
Sm TGR block – S. mansoni TGR enzyme inhibition; Q962Y6; AID 485364; purified TGR, DTNB reduction, TNB absorbance 405 nm; Potency, µM (highest dose often 114 µM), inactives show top-dose activity change, negative = inhibition, usual class: inhibitors; 360,000 tested, 3% active; note: nearly all actives have a fitted effect of over 60% in size
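Kinetic colorimetric format: TGR-catalysed, NADPH-driven DTNB reduction monitored via TNB absorbance. Enzyme dispensed at 20 nM; compound exposure 15 min at room temperature before reaction start.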
AmpC inh detg – blocks E. coli AmpC beta-lactamase in detergent assay; P00811; AmpC hydrolysis of nitrocefin, absorbance 480 nm, 0.01% Triton; Potency, µM (doses to about 114 µM), for inactives: at the highest dose activity change, negative = inhibition, usual class: inhibitors; 370,000 tested, 0.041% active; AID 485294;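 note: 0% = no-compound wells and -100% = no-enzyme wells; nearly all actives have a fitted effect of over 25% in size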
Target sequence (P00811 whole entry, looked up): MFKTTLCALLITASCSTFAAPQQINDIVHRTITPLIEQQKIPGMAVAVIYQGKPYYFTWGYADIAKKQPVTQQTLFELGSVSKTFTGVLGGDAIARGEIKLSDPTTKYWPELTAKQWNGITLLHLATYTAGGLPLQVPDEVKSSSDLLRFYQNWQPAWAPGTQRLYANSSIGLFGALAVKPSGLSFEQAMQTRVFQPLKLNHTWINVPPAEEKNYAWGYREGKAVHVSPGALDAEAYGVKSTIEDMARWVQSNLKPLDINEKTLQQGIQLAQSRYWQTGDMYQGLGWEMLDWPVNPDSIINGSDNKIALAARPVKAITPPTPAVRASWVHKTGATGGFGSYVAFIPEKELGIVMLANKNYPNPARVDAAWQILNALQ
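20 mM phosphate pH 7.0 + 0.01% (detergent screen) or 0.0001% Triton X-100; 5.3 nM AmpC reagent; cpd preinc 15 min RT; nitrocefin (800 uM stock) to start; A480 q20 s × 4 min; Activity was normalised to no-enzyme and no-compound control wells.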
AmpC inh no detg – inhibitors of E. coli AmpC beta-lactamase without detergent. P00811. AmpC nitrocefin hydrolysis, absorbance 480 nm, 0.0001% Triton. Potency, µM (highest dose often 57.1 µM), for the others: top-dose activity change, negative = inhibition, most hits filed as inhibitors. 330,000 tested, 0.52% active;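 note: plate controls were no compound for no effect and no enzyme for full effect; nearly all actives have a fitted effect of over 20% in size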
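AmpC (5.3 nM in the dispensed reagent) in 20 mM phosphate pH 7.0 with 0.01% (detergent screen) or 0.0001% Triton X-100 was preincubated with compounds for 15 min at room temperature. Nitrocefin was then added from an 800 uM solution, and hydrolysis was followed at 480 nm.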
* hit, by the source's call; ? = inconclusive; nt = no result shown; ! = not confirmed by another sample. Calls come from the whole dose curve; as a rule, active = well fitted curve in the direction sought with a large enough effect; inconclusive = small, poorly fitted or top-dose-only effect, or another doubt; inactive = no such curve, though single readings can be large; an effect the other way counts as inactive or inconclusive. Unless noted, % is set by controls: 0 for no effect and ±100 for the full control effect; potency is the fitted concentration of half-maximal effect.

SMILES | Sm TGR block | AmpC inh detg | AmpC inh no detg
COCCn1c(=O)[nH]c2cc(C(=O)N3CCN(c4ccc(Cl)cc4)CC3)ccc2c1=O | 3% | -6% | -7%
O=C(CCOc1ccccc1)Nc1ccnn1C1CCN(Cc2ccc(O)cc2)CC1 | 40µM* | 1% | 0%
COc1cccc(-c2nc(CS(=O)(=O)CC(=O)NCCc3ccc(OC)cc3OC)c(C)o2)c1 | 25µM*! | -6% | 84%
COc1ccc(C)cc1-n1c(C)cc(C=O)c1C | 6% | 6% | -13%
Cc1c(N(C)S(=O)(=O)c2ccc(Cl)c(C(=O)N3CCC(C(N)=O)CC3)c2)c(=O)n(-c2ccccc2)n1C | 0% | -10% | -10%
NC(N)=NS(=O)(=O)c1ccc(NC(=S)NC(=O)Cc2ccc(Cl)cc2)cc1 | ? | ? | 10µM*
Cc1ccc2[nH]c(=O)c(CN(C(=O)c3cccs3)c3ccccc3)cc2c1 | 0% | 0% | -22%
O=C1NC(=O)N(c2ccccc2)C(=O)/C1=C/c1ccc2c(c1)Cc1ccccc1-2 | ? | -2% | -22%
CN(C)CCCN(C(=O)CCSc1ccccc1)c1nc2cc3c(cc2s1)OCO3 | ? | ? | 160%
CC1=NN(c2ccc(C(=O)O)cc2)C(=O)/C1=C\c1ccc(OC(=O)c2cccs2)cc1 | -8% | -1% | -30%
CCN(CC)CCN=Cc1c(O)n(Cc2ccccc2)c(=O)[nH]c1=O | -17% | -7% | -5%
C/C(=N\NC(=O)c1cccc(C)c1O)c1ccc(NC(=O)Cc2ccccc2)cc1 | 7% | -14% | -40%
O=C1CC(c2ccco2)=Nc2ccccc2N1 | 45µM* | -4% | -11%
O=C(CSc1nnc(-c2ccco2)o1)c1ccc[nH]1 | 28µM* | -2% | -45%
O=C(/C=C/c1ccco1)Nc1cccc(S(=O)(=O)N2CCOCC2)c1 | -33% | ? | -26%
CN(C)C(=S)Oc1ccccc1-c1ccccc1OC(=S)N(C)C | 7% | ? | 5%
COc1cc(C2CC(=O)Nc3c2c(=O)[nH]c2ncnn32)ccc1O (stereo unspecified) | 11% | -5% | nt
Cc1ccc(NC(=O)/C=C\C(=O)O)c([N+](=O)[O-])c1 | ? | -13% | -27%
O=C(Cn1nc(CNc2ccc(Br)cc2)[n+]2c1CCCCC2)c1ccc([N+](=O)[O-])cc1 | 50µM* | -4% | 79%
CCC1COCCS(=O)(=O)N1Cc1cccc(C(F)(F)F)c1 (stereo unspecified) | -6% | -7% | 33%
CCOC(=O)[C@H]1[C@H]2COc3ccc(Br)cc3[C@@H]2N2C(=O)CN(Cc3ccc(Cl)cc3)C(=O)[C@@]12C | nt | nt | 121%
CCOc1ccc(CCNC(=O)CCS(=O)(=O)c2ccc(Br)cc2)cc1OCC | -1% | 0% | 25%
COc1ccc(N=C(N(C)C)P(=O)(N(C)C)N(C)C)cc1 | -5% | ? | 28µM*
c1ccc(OCCn2c(-c3ccco3)nc3ccccc32)cc1 | 8.9µM* | -2% | 0%
Cc1c(N=Nc2c(O)n(-c3ccc(Br)cc3)c(=O)[nH]c2=O)c(=O)n(-c2ccccc2)n1C | 10µM* | 0% | -21%
SMILES | Sm TGR block | AmpC inh detg | AmpC inh no detg
O=C(COC(=O)[C@@H]1CCCN1C(=O)c1cccs1)Nc1cccc(Cl)c1 | nt | nt | 10%
NC(=O)CSc1nc2cc3c(cc2c(=O)n1CCCCCC(=O)NCc1ccc2c(c1)OCO2)OCO3 | 1% | -4% | nt
Cc1cc(C)n(C(C[N+](=O)[O-])c2ccc(Cl)cc2)n1 (stereo unspecified) | 0% | 2% | 18µM*
COC(=O)CSc1nnc(C)c(=O)[nH]1 | 6% | 1% | -11%
O=C1C(Nc2ccccc2)=C(N2CCCCC2)C(=O)c2ccccc21 | 8.9µM* | -1% | -15%
COc1cc2cc(C(=O)NCCc3ccccc3)[nH]c2cc1OC | 89µM* | ? | -17%
Cc1nn(Cc2ccccc2)c2c1C(c1ccc(Cl)cc1)C(C#N)=C(N)O2 (stereo unspecified) | -32% | -13% | -22%
O=C(NC(=S)NCc1ccc(F)cc1)c1ccccc1 | 18µM* | ? | -29%
COc1ccc(CNC(=O)c2cnc3sc(N4CCCCCC4)nn3c2=O)cc1 | -1% | -2% | nt
COc1ccc(-n2nc(C(=O)Nc3ccc(C(C)=O)cc3)nc2-c2ccccc2)cc1 | -3% | 25% | nt
Cc1ccc(S(=O)(=O)Nc2cc(C)c(O)c(Sc3n[nH]c(C)n3)c2)cc1 | 45µM* | -10% | -59%
COc1ccc(CNC(=O)c2cc(S(=O)(=O)N3CCOCC3)cn2C)cc1 | 1% | -10% | -3%
N#CCCn1cc(C(N)=O)c(-c2ccc3ccccc3c2)n1 | -1% | -1% | 3%
O=C(C1=C[C@@H]2[C@H]3C(=O)N(c4ccc(Cl)cc4)C(=O)[C@H]3[C@@H](C(=O)c3ccc(Cl)cc3)N2C=C1)c1ccccc1 | 14µM* | -3% | -53%
COC(=O)c1ccccc1-c1ccc(C(c2c(C)[nH][nH]c2=O)c2c(C)[nH][nH]c2=O)o1 | -1% | -1% | 67%
COc1ccc(Cn2c(C(=O)O)c(CNCc3ccco3)c3ccc(OC)cc32)cc1 | -13% | -1% | nt
CCOC(=O)c1cnc2c(F)ccc(F)c2c1Sc1ccccc1 | 16µM* | -7% | -15%
O=C(O)c1cccnc1SC1CC(=O)N(CCc2ccccc2)C1=O (stereo unspecified) | -31% | -13% | -8%
Fc1ccc(CSc2nncn2NCc2ccccc2)cc1 | 1% | -3% | -4%
CCC(C)(C)n1nnnc1C(c1cc2cc(OC)ccc2[nH]c1=O)N1CCc2ccccc21 (stereo unspecified) | -16% | -10% | -34%
Cc1ccc(Oc2ccccc2NC(=O)CN2C(=O)NC3(CCCC3)C2=O)cc1 | -8% | 3% | 30%
O=C(O)c1cc(O)c2c(c1)[C@@H]([C@H]1c3cc(C(=O)O)cc(O)c3C(=O)c3c(O[C@@H]4O[C@H](CO)[C@@H](O)[C@H](O)[C@H]4O)cccc31)c1cccc(O[C@@H]3O[C@H](CO)[C@@H](O)[C@H](O)[C@H]3O)c1C2=O | nt | nt | 1.3µM*
COc1ccc(C(=O)N2CCCCCC2)cc1OC1CCN(C(C)=O)CC1 | 0% | -18% | 6%
COc1cc(C2C(C(=O)c3cc4ccccc4o3)=C(O)C(=O)N2CCN2CCOCC2)ccc1OCCC(C)C (stereo unspecified) | -19% | 0% | 97%
CC[N+](C)(C)CC/C=C1/c2ccccc2Sc2ccc(Cl)cc21 | -27% | 1% | 49%
SMILES | Sm TGR block | AmpC inh detg | AmpC inh no detg
Cc1ccc(OCC(=O)Nc2ccc(S(=O)(=O)Nc3onc(C)c3C)cc2)cc1 | 89µM* | 2% | -22%
O=C(CCN1C(=O)/C(=C/c2ccc(Cl)cc2)SC1=S)Nc1cccc(C(=O)O)c1 | -7% | 1% | -30%
CCCn1cc(C(=O)N(C)C2CCCN(Cc3ccccc3F)C2)c(C)n1 (stereo unspecified) | -1% | 2% | 34%
CCCCC[C@H](O)/C=C/[C@H]1C=CC(=O)[C@@H]1C/C=C\CCCC(=O)O | 40µM* | ? | 168%
CCOC(=O)/C=C/C(=O)OCC(=O)NCc1ccccc1 | 25µM* | ? | -12%
CCN(Cc1ccccc1)Cc1c(O)ccc2oc(C)c(C(=O)Nc3ccccc3C)c12 | -35% | -1% | nt
CNC(=O)c1ccc(S(=O)(=O)c2ccc(Cl)cc2)c(NC(C)=O)c1 | -18% | 1% | -11%
Cc1ccc2c(CN3CCN(S(=O)(=O)c4ccccc4C(F)(F)F)CC3)cc(=O)oc2c1C | 0% | -6% | ?
CC1CC(C)CN(C(=O)C(Cc2ccccc2)n2cccc2)C1 (stereo unspecified) | 0% | 6% | 6%
O=C(NCCOCCn1c(=O)oc2ccccc21)Nc1cccc(Cl)c1 | 3% | 18% | nt
CC(=O)c1cc(-c2ccccc2)n(CC(=O)NCCc2ccc(C)cc2)c1C | 14% | 6% | nt
CCCCNc1nnc(SCC(=O)c2c(N)n(C3CC3)c(=O)[nH]c2=O)s1 | nt | nt | -12%
Cn1cc(/C=C2\SC(=O)N(c3ccccc3)C2=O)c2ccccc21 | -14% | -5% | -34%
CS(=O)(=O)c1ccc(C(=O)OCC(=O)NC23CC4CC(CC(C4)C2)C3)cc1[N+](=O)[O-] | 2.8µM* | -10% | -10%
